Experimental data published in the supplement of paper PMC10849652.
Of roughly 8,800 targets only a part is listed; those with a hit were picked by preference. About 0.5% of all pairs of compound and target were hits. Values without a mark were called inactive.

How the values were obtained:
Assay in all cases: log2 fold change, soluble protein after heating vs DMSO (PISA); higher = thermal stabilisation; K562 lysate, 10 uM; active = over 0.2 and 3.5 SD of the protein, either way, in both replicates (recomputed)
ibrutinib = compound: C=CC(=O)N1CCC[C@@H](n2nc(-c3ccc(Oc4ccccc4)cc3)c3c(N)ncnc32)C1 [ibrutinib]
How it was run: (§1)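 Dounce homogenisation of K562 pellets in PBS pH 7.4 with 1 mM MgCl2 produced a crude extract, used at 1 mg/mL protein. Exposure to 10 μM compound lasted 30 min, and aliquots were then heated for 3 min across 48°C-58°C, pooled and brought to 0.5% NP-40 at 4°C. The supernatant after 21,000xg for 90 min was quantified by TMTpro 16plex LC-MS/MS with channel sums equalised. Duplicate values are given as log-two fold change in thermal stability relative to solvent controls.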

[1] = compound: CC(=O)c1cnc2ccc(-c3cc(Cl)c(O)c(Cl)c3)nc2c1N[C@H]1CC[C@H](CN(C)C)CC1
How it was run: as §1

ralimetinib = compound: CC(C)(C)Cn1c(N)nc2ccc(-c3[nH]c(C(C)(C)C)nc3-c3ccc(F)cc3)nc21 [ralimetinib]
How it was run: as §1

[2] = compound: CC(C)(O)CC(=O)NCCn1ccc2ncnc(Nc3ccc(Oc4cccc(C(F)(F)F)c4)c(Cl)c3)c21
How it was run: as §1

[3] = compound: CC(C)C1=C2N=C(C=C(N2N=C1)NCC3=CC=CC=C3)NCCCCCCN
How it was run: as §1

[4] = compound: CC1=C(C(CC(=O)N1)C2=CC=C(C=C2)C(F)(F)F)C(=O)NC3=C(C=C4C(=C3)C=NN4)F
How it was run: as §1

[5] = compound: CC1=C(C2=C(C=C1)C(=O)C3=CC=CC=C3N2CCCN)C
How it was run: as §1

[6] = compound: CC1=C(C=C(C=C1)NC(=O)C2=CC(=CC=C2)C(C)(C)C#N)NC3=CC4=C(C=C3)N=CN(C4=O)C
How it was run: as §1

[7] = compound: CC1=C(C=C(C=C1)NC(=O)C2=CC(=CC=C2)N(C)C)NC(=O)C3=CC=C(C=C3)O
How it was run: as §1

[8] = compound: CC1=CC=C(C=C1)SC2=C3C=C(SC3=CN=C2)C(=O)N
How it was run: as §1

vemurafenib = compound: CCCS(=O)(=O)Nc1ccc(F)c(C(=O)c2c[nH]c3ncc(-c4ccc(Cl)cc4)cc23)c1F [vemurafenib]
How it was run: as §1

[9] = compound: CCCS(=O)(=O)Nc1ccc(F)c(C(=O)c2c[nH]c3ncc(Cl)cc23)c1F
How it was run: as §1

barasertib = compound: CCN(CCCOc1ccc2c(Nc3cc(CC(=O)Nc4cccc(F)c4)[nH]n3)ncnc2c1)CCOP(=O)(O)O [barasertib]
How it was run: as §1

[10] = compound: CC[C@@H]1C(=O)N(C)c2cnc(Nc3ccc(C(=O)NC4CCN(C)CC4)cc3OC)nc2N1C1CCCC1
How it was run: as §1

volasertib = compound: CC[C@@H]1C(=O)N(C)c2cnc(Nc3ccc(C(=O)N[C@H]4CC[C@H](N5CCN(CC6CC6)CC5)CC4)cc3OC)nc2N1C(C)C [volasertib]
How it was run: as §1

[11] = compound: CCn1c(C(=O)N(C2CC2)C2CC2)cc2c3c(ncn3C)c(Nc3cc(C)n(C)n3)nc21
How it was run: as §1

[12] = compound: CCn1cc(-c2ccnc3[nH]c(-c4cccc(CN(C)C)c4)cc23)c(-c2ccc(NC(=O)N(C)C)cc2)n1
How it was run: as §1

[13] = compound: CN1CCC(CNc2ccc3ncc(-c4cccc(OC(F)(F)F)c4)n3n2)CC1
How it was run: as §1

saracatinib = compound: CN1CCN(CCOc2cc(OC3CCOCC3)c3c(Nc4c(Cl)ccc5c4OCO5)ncnc3c2)CC1 [saracatinib]
How it was run: as §1

sotrastaurin = compound: CN1CCN(c2nc(C3=C(c4c[nH]c5ccccc45)C(=O)NC3=O)c3ccccc3n2)CC1 [sotrastaurin]
How it was run: as §1

Sequence of UniProt P09884 (P09884 whole entry, looked up): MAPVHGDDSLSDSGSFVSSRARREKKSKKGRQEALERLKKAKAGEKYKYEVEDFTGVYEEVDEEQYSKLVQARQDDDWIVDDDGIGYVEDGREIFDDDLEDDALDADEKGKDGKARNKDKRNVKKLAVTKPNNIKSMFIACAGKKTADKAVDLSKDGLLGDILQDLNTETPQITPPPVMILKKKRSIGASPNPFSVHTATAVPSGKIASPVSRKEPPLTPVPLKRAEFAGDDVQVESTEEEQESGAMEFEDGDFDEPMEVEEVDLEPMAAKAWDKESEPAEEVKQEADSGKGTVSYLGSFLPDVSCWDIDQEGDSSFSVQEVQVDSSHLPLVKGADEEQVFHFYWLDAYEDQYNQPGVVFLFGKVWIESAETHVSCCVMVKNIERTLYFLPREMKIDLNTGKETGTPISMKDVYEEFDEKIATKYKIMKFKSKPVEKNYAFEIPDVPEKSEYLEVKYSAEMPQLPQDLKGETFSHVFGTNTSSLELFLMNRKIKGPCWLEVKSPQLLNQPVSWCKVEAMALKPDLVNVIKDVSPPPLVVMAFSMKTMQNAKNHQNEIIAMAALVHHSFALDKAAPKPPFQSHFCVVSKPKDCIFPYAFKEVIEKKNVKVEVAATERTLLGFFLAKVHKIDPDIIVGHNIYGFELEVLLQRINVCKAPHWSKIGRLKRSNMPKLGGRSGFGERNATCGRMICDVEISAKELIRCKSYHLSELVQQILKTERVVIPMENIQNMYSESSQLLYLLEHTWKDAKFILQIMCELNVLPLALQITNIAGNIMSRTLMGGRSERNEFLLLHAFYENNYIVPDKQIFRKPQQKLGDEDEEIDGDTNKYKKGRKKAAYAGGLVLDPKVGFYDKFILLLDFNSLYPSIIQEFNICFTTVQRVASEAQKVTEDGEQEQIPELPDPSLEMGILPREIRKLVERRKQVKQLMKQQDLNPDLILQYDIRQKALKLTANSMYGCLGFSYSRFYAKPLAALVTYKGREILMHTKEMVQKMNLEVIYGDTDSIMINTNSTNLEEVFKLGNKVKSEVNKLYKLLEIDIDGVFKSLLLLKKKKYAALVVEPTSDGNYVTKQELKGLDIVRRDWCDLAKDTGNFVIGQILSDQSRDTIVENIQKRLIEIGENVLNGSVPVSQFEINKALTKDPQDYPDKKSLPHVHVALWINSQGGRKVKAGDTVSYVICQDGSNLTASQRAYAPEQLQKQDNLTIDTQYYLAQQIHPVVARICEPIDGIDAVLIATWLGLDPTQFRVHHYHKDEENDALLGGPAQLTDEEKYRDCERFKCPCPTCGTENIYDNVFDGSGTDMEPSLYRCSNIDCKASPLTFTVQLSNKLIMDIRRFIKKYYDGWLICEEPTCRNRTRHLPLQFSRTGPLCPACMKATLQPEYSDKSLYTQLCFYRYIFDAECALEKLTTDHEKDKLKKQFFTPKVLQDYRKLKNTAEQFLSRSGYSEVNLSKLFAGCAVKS
Sequence of UniProt P06454 (P06454 whole entry, looked up): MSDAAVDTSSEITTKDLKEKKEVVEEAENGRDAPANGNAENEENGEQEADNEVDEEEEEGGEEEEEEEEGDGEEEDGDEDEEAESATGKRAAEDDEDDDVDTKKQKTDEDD
Sequence of UniProt P78395 (P78395 whole entry, looked up): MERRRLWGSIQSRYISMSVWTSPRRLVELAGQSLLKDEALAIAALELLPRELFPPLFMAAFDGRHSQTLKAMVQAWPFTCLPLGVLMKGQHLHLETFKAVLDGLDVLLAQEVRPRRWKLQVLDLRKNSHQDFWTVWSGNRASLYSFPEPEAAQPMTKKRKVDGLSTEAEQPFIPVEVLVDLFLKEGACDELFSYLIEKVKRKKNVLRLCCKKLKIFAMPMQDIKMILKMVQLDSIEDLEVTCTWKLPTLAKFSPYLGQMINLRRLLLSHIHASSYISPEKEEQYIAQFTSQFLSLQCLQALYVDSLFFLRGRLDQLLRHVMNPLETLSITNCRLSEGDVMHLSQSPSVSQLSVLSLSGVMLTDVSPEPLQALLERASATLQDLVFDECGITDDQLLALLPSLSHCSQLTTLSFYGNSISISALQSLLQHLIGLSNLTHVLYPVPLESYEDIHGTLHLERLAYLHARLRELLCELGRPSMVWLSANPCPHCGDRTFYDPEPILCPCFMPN
Sequence of UniProt Q8TCG2 (Q8TCG2 whole entry, looked up): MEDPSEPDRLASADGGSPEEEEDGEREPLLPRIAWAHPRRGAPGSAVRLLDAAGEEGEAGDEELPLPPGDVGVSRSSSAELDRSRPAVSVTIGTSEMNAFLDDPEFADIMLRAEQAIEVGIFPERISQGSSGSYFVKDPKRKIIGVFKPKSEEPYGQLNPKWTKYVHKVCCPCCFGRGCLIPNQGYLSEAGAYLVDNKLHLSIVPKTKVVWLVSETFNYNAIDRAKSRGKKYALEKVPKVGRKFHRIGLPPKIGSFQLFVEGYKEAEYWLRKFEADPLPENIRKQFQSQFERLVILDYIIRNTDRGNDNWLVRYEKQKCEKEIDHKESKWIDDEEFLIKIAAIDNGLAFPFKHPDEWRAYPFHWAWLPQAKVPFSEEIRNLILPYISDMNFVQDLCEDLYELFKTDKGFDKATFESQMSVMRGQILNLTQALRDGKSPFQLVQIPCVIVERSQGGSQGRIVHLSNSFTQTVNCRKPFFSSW
Sequence of UniProt Q96S99 (Q96S99 whole entry, looked up): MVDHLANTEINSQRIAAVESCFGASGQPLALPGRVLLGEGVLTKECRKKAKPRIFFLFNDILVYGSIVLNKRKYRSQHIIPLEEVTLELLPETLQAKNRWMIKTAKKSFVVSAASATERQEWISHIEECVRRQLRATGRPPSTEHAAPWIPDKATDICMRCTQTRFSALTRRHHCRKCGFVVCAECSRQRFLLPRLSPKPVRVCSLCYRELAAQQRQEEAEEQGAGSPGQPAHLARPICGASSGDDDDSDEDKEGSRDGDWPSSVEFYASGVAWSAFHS
Sequence of UniProt Q13362 (Q13362 whole entry, looked up): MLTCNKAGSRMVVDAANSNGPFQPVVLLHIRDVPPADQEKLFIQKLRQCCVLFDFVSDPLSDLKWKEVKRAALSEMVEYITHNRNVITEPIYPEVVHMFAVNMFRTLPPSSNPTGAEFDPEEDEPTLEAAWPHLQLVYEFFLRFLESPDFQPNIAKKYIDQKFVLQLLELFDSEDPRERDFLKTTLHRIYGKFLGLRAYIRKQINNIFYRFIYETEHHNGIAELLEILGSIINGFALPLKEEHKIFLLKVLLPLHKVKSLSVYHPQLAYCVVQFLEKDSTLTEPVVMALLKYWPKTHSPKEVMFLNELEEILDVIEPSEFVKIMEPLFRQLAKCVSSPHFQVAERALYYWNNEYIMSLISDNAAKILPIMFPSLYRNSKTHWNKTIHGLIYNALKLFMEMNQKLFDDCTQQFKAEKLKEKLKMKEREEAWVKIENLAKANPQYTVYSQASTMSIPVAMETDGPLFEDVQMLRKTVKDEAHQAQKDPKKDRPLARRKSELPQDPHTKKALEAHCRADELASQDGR
Sequence of UniProt O95336 (O95336 whole entry, looked up): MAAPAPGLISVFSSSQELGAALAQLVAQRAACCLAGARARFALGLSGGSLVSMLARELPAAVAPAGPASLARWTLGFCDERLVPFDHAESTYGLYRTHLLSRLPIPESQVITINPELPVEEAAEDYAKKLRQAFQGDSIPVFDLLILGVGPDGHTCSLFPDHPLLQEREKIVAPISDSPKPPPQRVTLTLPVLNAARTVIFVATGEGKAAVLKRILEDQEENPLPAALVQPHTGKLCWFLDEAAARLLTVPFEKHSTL
Sequence of UniProt Q8WUM4 (Q8WUM4 whole entry, looked up): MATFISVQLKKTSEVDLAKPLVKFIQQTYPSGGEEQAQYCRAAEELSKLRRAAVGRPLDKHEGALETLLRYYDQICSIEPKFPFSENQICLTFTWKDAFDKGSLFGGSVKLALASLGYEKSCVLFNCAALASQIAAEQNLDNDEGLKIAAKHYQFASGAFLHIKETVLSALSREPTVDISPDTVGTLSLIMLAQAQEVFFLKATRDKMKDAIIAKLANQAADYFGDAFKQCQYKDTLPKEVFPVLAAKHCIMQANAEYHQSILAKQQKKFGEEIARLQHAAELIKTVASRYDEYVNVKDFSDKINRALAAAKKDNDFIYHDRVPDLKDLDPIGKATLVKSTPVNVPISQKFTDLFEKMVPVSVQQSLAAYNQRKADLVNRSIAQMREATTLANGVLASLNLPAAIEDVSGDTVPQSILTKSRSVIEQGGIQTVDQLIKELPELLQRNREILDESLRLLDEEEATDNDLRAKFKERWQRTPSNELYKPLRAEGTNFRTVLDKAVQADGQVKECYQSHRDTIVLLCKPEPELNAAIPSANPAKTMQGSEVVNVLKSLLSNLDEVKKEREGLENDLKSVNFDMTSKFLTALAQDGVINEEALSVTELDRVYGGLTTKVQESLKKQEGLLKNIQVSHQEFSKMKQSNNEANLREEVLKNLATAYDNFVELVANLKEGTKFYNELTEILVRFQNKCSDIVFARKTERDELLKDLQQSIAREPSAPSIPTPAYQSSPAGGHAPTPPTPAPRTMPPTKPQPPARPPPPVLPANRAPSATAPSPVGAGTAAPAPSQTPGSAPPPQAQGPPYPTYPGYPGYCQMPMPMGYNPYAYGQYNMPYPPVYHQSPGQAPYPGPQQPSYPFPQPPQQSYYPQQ
Sequence of UniProt Q9UBV8 (Q9UBV8 whole entry, looked up): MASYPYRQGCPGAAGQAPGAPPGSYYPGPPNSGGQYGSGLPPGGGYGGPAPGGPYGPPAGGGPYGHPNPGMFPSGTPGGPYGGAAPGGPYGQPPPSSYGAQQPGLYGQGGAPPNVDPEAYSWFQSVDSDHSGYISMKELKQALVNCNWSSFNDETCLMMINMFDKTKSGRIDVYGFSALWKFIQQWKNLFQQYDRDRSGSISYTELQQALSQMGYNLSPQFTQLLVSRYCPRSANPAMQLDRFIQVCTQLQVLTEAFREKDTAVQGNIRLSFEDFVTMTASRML
Sequence of UniProt P07737 (P07737 whole entry, looked up): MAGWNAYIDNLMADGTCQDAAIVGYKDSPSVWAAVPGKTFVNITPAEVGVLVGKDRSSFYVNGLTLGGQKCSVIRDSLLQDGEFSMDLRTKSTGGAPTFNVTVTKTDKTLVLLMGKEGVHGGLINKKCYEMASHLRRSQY

| Target | log2 fold change (ibrutinib) | log2 fold change [1] | log2 fold change (ralimetinib) | log2 fold change [2] | log2 fold change [3] | log2 fold change [4] | log2 fold change [5] | log2 fold change [6] | log2 fold change [7] | log2 fold change [8] | log2 fold change (vemurafenib) | log2 fold change [9] | log2 fold change (barasertib) | log2 fold change [10] | log2 fold change (volasertib) | log2 fold change [11] | log2 fold change [12] | log2 fold change [13] | log2 fold change (saracatinib) | log2 fold change (sotrastaurin) |
| --- | --- | --- | --- | --- | --- | --- | --- | --- | --- | --- | --- | --- | --- | --- | --- | --- | --- | --- | --- | --- |
| PELO (UniProt Q9BRX2) | 0.034 | -0.004 | 0.04 | -0.035 | 0.005 | -0.02 | -0.012 | -0.005 | 0.001 | 0.002 | 0 | 0.021 | 0.037 | -0.115 | -0.066 | -0.014 | 0.404 (active) | -0.183 | -0.001 | -0.018 |
| PGLS (UniProt O95336) | 0.012 | -0.08 | 0.06 | 0.008 | 0.001 | -0.012 | -0.075 | 0.038 | -0.003 | 0.077 | -0.033 | -0.027 | 0.067 | -0.055 | 0.027 | 0.036 | 0.051 | -0.114 | 0.039 | 0.006 |
| POLA1 (UniProt P09884) | 0 | -0.013 | -0.032 | 0.003 | 0.001 | 0.007 | -0.001 | 0.02 | 0.022 | -0.016 | 0.002 | 0 | 0.042 | 0.021 | -0.012 | 0.03 | -0.009 | -0.016 | -0.003 | 0.004 |
| PEF1 (UniProt Q9UBV8) | 0.009 | -0.021 | -0.034 | -0.036 | -0.029 | -0.025 | -0.004 | 0.021 | 0.01 | -0.01 | -0.025 | 0.015 | 0.189 | 0.033 | 0.009 | -0.001 | -0.116 | -0.043 | -0.025 | -0.016 |
| PRAME (UniProt P78395) | 0.009 | 0.029 | 0.003 | 0.005 | 0.011 | 0.015 | 0.003 | 0.006 | 0.008 | 0.002 | 0.028 | -0.012 | 0.003 | -0.086 | -0.009 | 0.017 | -0.058 | 0.011 | 0 | 0.018 |
| PPP2R5C isoform 5 (UniProt Q13362) | -0.002 | 0.012 | -0.021 | -0.036 | -0.037 | -0.038 | 0.02 | 0.002 | 0.014 | 0.037 | -0.056 | -0.013 | -0.03 | -0.063 | 0.014 | 0.058 | 0.046 | -0.08 | 0 | -0.011 |
| PDCD6IP (UniProt Q8WUM4) | -0.056 | 0.042 | -0.066 | -0.004 | 0.078 | 0.009 | 0.004 | -0.037 | 0.02 | -0.03 | -0.003 | 0.015 | 0.083 | -0.061 | 0.006 | 0.013 | -0.073 | -0.035 | -0.068 | -0.139 |
| PRKCA (UniProt P17252) | 0.015 | 0.366 (active) | -0.012 | 0.069 | 0.032 | -0.015 | -0.094 | -0.002 | 0.033 | -0.045 | 0.019 | -0.016 | 0.051 | -0.186 | -0.054 | 0.004 | 0.101 | -0.207 | -0.046 | 0.924 (active) |
| PSTPIP2 (UniProt Q9H939) | -0.019 | -0.037 | -0.024 | 0.012 | 0.001 | -0.049 | -0.037 | 0.022 | -0.001 | -0.034 | 0.022 | 0.018 | 0.01 | -0.029 | -0.037 | -0.007 | 0.063 | -0.09 | 0.032 | 0 |
| PLEKHF1 (UniProt Q96S99) | -0.004 | 0.015 | 0.053 | -0.042 | 0.002 | -0.069 | -0.025 | -0.002 | -0.017 | 0.015 | 0.019 | -0.008 | 0.004 | -0.004 | 0.002 | 0.059 | -0.062 | 0.018 | 0.007 | -0.028 |
| PRKCD (UniProt Q05655) | 0.021 | 0.162 | 0.01 | -0.005 | 0.006 | 0.027 | -0.012 | -0.004 | 0.038 | 0.04 | -0.006 | -0.118 | 0.057 | 0.008 | -0.041 | -0.014 | 0.012 | 0.021 | -0.005 | 0.058 |
| PTMA (UniProt P06454) | 0.015 | 0.028 | -0.121 | 0.009 | 0.004 | -0.068 | 0.006 | 0.023 | -0.015 | 0.002 | 0.022 | -0.049 | 0.018 | 0.06 | 0.004 | -0.031 | 0.569 (active) | -0.337 (active) | -0.061 | 0.04 |
| PI4K2B (UniProt Q8TCG2) | -0.028 | 0.04 | 0.103 | 0.069 | -0.063 | -0.075 | -0.005 | -0.082 | 0.001 | 0.005 | -0.003 | -0.006 | 0.023 | 0.07 | -0.032 | -0.062 | 0.081 | 0.121 | -0.009 | 0.132 |
| PFN1 (UniProt P07737) | -0.018 | -0.007 | 0.009 | 0.013 | -0.022 | -0.017 | 0.009 | 0.007 | 0 | 0.002 | -0.01 | -0.01 | 0.012 | 0.02 | 0.015 | 0.02 | -0.02 | 0.028 | -0.004 | -0.005 |
| PRKAR2A (UniProt P13861) | 0.044 | -0.064 | 0.033 | -0.032 | 0.018 | 0.015 | 0.005 | 0 | 0.011 | 0.036 | -0.01 | 0.033 | 0.055 | 0.011 | -0.013 | 0.009 | 0.065 | -0.26 (active) | -0.012 | -0.154 |
| PFAS (UniProt O15067) | -0.007 | -0.016 | 0.03 | 0.006 | 0.003 | -0.015 | -0.003 | -0.041 | 0.032 | 0.002 | 0.029 | 0.023 | 0.015 | -0.048 | -0.091 | 0 | -0.023 | 0.001 | -0.013 | -0.015 |
